# From PubChem
# The list is not random: actives were taken first. Their share in the collection is about 1.2%.
# eIF4E-4G inh: eIF4E/eIF4G interaction inhibition in translation initiation; P63073+Q04637; TR-FRET eIF4E-eIF4GI(517-606) binding, 2 h; inhibition, % at 21.7 µM; 220,000 compounds, 0.37% hits; AID 782;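 active = inhibition above about 30%, limit read from the data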;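 also: 0% = full FRET control wells and 100% = background wells lacking eIF4GI fragment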
# zVAD death inh: blocks zVAD induced death of L929 cells; L929 zVAD necroptosis rescue, ATP luminescence, 24 h; with zVAD 60 µM; viability rescue, % at 10 µM; 220,000 compounds, 0.38% hits;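 active = activation, scaled between plate controls, above about 75%, limit read from the data; inactive = activation under that limit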;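 also: 0% = zVAD with DMSO and 100% = DMSO alone without zVAD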
# EBV gp42 block: blocks Epstein-Barr virus glycoprotein 42 binding; 220,000 compounds, 0.42% hits; inhibition, % (tested at 21.74 µM); Fluorescence polarization binding assay, mP read-out; in the data active = inhibition above about 50%
# Target sequence (Q1HVG2 whole entry, looked up): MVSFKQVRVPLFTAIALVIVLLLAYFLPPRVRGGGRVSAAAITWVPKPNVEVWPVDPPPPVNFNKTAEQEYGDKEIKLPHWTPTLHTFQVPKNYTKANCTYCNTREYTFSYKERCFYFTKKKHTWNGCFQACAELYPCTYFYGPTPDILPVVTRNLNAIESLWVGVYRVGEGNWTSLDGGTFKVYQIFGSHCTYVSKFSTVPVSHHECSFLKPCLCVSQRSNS
# TNF death inh: inhibitors of TNF-alpha induced necroptosis in Jurkat FADD-/- cells. activation (protection from cell death), % at 10 µM. 220,000 compounds, 0.068% hits. Jurkat FADD-/- TNF necroptosis rescue, ATP luminescence, 24 h; 0 = TNF only, 100 = no-TNF cells;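 active = activation, meaning protection from cell death, of at least 50% relative to plate controls; inactive = activation below 50%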;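 also: necroptosis triggered by 40 ng/mL TNF-alpha added together with compound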
# Active calls of the source: *; nt = no result given; [ ] = remark or other dose.
SMILES,eIF4E-4G inh,zVAD death inh,EBV gp42 block,TNF death inh
CCOC(=O)c1cnc(-c2ccccc2)nc1N,-12,0,4,-1
O=C(N/N=C/c1ccccc1Cl)c1nc2ccc([N+](=O)[O-])cc2c(=O)[nH]1,1,0,97*,-1
Cc1cc(NC(=O)CSc2nnc(NCc3ccccc3)s2)no1,94*,1,-13,3
NC(=S)n1[nH]c(-c2ccc([N+](=O)[O-])cc2)c(N=Nc2ccccc2[N+](=O)[O-])c1=O,-19,5,36,-2
CCN1CCN(Cc2ccc(NC(=O)c3ccc(C)c(NC(=O)c4ccno4)c3)cc2C(F)(F)F)CC1,-3,75,-22,10
O=C(NNc1c(Cl)cccc1Cl)C1CCC1,0,6,-17,75*
c1ccc(CSc2nnc(-c3ccco3)o2)cc1,-3,-1,3,52*
CC(C)c1ccc(NC(=O)Cn2c(=O)oc3cccnc32)cc1,0,0,-16,0
NC(=S)n1[nH]c(-c2ccc([N+](=O)[O-])cc2)c(N=Nc2cccc([N+](=O)[O-])c2)c1=O,13,1,100*,-1
CCN1C(=O)/C(=C/C2=Cc3ccccc3OC2C)SC1=S (stereo unspecified),-7,0,52*,1
Clc1ccc(OCc2nnc(-c3ccccc3Br)o2)c(Cl)c1,7,0,91*,0
O=C(c1ccco1)[C@@H]1[C@@H]2C(=O)N(c3ccc(F)cc3)C(=O)[C@@H]2C2c3ccccc3C=CN21 (stereo partly specified),-2,0,54*,-1
CC1=C(C(=O)N(C)C)C(c2ccc(C)s2)NC(=S)N1 (stereo unspecified),0,7,-11,0
COCCSc1ccccc1C(=O)Nc1cc(C)on1,52*,0,-8,-3
O=C(Nc1cccc(S(=O)(=O)NC2=NCCCCC2)c1)c1cc(-c2ccco2)nc2ccccc12,35*,1,40,-2
CN(C(=O)c1ccc(=O)n(Cc2ccc(Cl)cc2)c1)c1ccccc1,-2,0,-7,-1
COc1ccccc1NC(=S)N1CCN(c2nc(-c3ccccc3)cs2)CC1,-1,3,-15,1
COc1cccc(-n2c(=O)n(Cc3ccccc3)c(=O)c3[nH]cnc32)c1,1,-1,-14,-1
Cc1ccc(Cn2cnc3sc4c(c3c2=O)CCC4)c(C)c1,-4,0,3,92*
Cc1ccc(N=Nc2[nH]c3ccccc3c2O)cc1,2,58,100*,1
C#CCCOC(=O)Nc1ccccc1,6,-1,-5,4
O=c1c(C(c2ccc(F)cc2)c2c(O)nc3n(c2=O)CCS3)c(O)nc2n1CCS2,-3,1,-6,2
CCC(=O)NC(=S)Nc1ccc(NC(=O)c2ccc([N+](=O)[O-])cc2)cc1,56*[fluorescence artefact?],1,-17,4
COC(=O)COc1ccc(S(=O)(=O)Nc2ccc3c(c2)OCO3)cc1,55*[fluorescence artefact?],0,5,0
O=S(=O)(c1ccc(NC(=S)N/N=C/c2c3ccccc3cc3ccccc23)cc1)N1CCOCC1,0,1,63*,1
SMILES,eIF4E-4G inh,zVAD death inh,EBV gp42 block,TNF death inh
O=C(NCCc1ccccc1)c1ccc2nc(-c3ccco3)c(-c3ccco3)nc2c1,18,1,55*,-9
O=[N+]([O-])c1ccc(Nc2ccccc2F)nc1,-1,50,7,73*
COC(=O)COc1ccc(NS(=O)(=O)c2cccc([N+](=O)[O-])c2)cc1,1,0,-5,0
CC(=O)NC1=NN(C(C)=O)C(c2ccco2)S1 (stereo unspecified),3,0,-14,-1
CC(Nc1ccccc1)c1ccncc1 (stereo unspecified),3,9,3,16
O=[N+]([O-])c1ccc(Nc2ccc(Cl)cc2)nc1,2,56,-9,81*
CCCCCNc1nc2sc3c(c2c(=O)n1-c1cccc(Cl)c1)CCN(C)C3,-5,0,-13,-1
CS(=O)(=O)n1nc(-c2ccc(Cl)cc2)nc1SCc1ccccc1,3,0,87*,2
CCOC(=O)c1ccc(N2CCCCC2)c(NS(=O)(=O)c2ccc(C)cc2)c1,3,1,2,1
O=S(=O)(c1ccc(Br)cc1)c1cnc2ccccc2n1,19,47,-14,5
CCN1CCN(C(=O)NCc2ccccc2)CC1,1,-1,-9,3
Cc1cccc(NC(=O)c2nc[nH]c2C(=O)N[C@@H](Cc2ccccc2)C(=O)OCc2ccccc2)c1,-3,1,-3,2
O=C(ONc1ccc(N=NC(=O)c2ccccc2O)cc1)c1ccccc1,4,-1,89*,-19
CCN(CC)c1ccc2c(C)c(Cl)c(=O)oc2c1,5,0,22,0
CC(=O)N(Cc1ccco1)c1nc(C(=O)Nc2ccc(Cl)cc2)c(C)s1,-7,1,-8,9
CCc1ccc(NC(=O)c2ccc3ncsc3c2)cc1,-4,1,146*,-3
N#CCSc1nc2sc3c(c2c(=O)n1C1CCCCC1)CCCC3,3,12,-10,68*
Cc1cc(=O)oc2c3c4c(cc12)OCCN4CCC3,0,0,65*,-3
COc1ccc(CN(C(=O)c2ccco2)c2ccc(Br)cc2)cc1OC,-5,1,-21,0
CC(C)(C)c1[nH]nc2c1C(c1cccnc1)C(C#N)=C(N)O2 (stereo unspecified),-2,2,-13,0
N#CC(C#N)=C1C=CC=CN1/C(=C\c1ccco1)C(=O)c1ccc(Cl)cc1,14,0,-1,-1
CCCCN1Cc2c(nc3cc(-c4ccco4)[nH]n3c2=O)C1=O,2,0,-2,1
O=C(COC(=O)c1ccc(NS(=O)(=O)c2cccs2)cc1)NCc1ccco1,20,0,67*,-8
N#Cc1cccc(NC(=O)CSc2ccc3c4c(cccc24)C(=O)c2ccccc2-3)c1,4,-1,107*,0
O=C(Nc1nccs1)c1ccc(S(=O)(=O)c2ccccc2)cc1,6,1,2,7
SMILES,eIF4E-4G inh,zVAD death inh,EBV gp42 block,TNF death inh
COc1ccc(-c2nc(-c3ccc(Br)cc3)no2)c(OC)c1,32*,0,-9,1
CCN(CC)c1ccc(/C=c2/sc3nnc(-c4ccccc4C)n3c2=O)cc1,-64,0,172*,0
O=C(NCc1ccc(Cl)cc1)C(=O)Nc1nccs1,-4,1,-15,1
CC(=O)c1c(C(=O)O)c2ccccc2[nH]c1=O,92*,0,2,7
Fc1ccc(C2CCCN2Cc2nc(Cc3ccccc3)no2)cc1 (stereo unspecified),60*,0,-7,1
COc1ccc(/C=C/C(=O)NCC(c2ccc(F)cc2)N2CCOCC2)cc1OC (stereo unspecified),-7,-1,-7,0
O=C(CCNS(=O)(=O)c1ccc(Br)s1)N1CCCCC1,-7,1,-10,0
O=[N+]([O-])c1ccc(/C=N/n2c(CO)nc3ccccc32)s1,1,26,53*,-13
N#CC1CC(c2ccc([N+](=O)[O-])cc2)=NN1c1ccc([N+](=O)[O-])cc1 (stereo unspecified),1,2,94*,-2
